# Screening results from PubChem.
# 697 NFkB inh: inhibitors of PMA/ionomycin-induced NF-kB reporter, 697 cells, primary screen, B-cell NF-kB inhibitor project, cell-based, luminescence, uHTS; 697 B-cell NF-kB luciferase reporter, 16 h; hit rate 0.33% among 330,000; AID 435022, 2010; inhibition, % at 4 µM; in the data active = inhibition above about 35%
# A1 inh: caspase 3/7 activation in MEF A1-2A-BIM cells, primary screen, A1 inhibitor project, cell-based, luminescence, HTS | caspase activation, % (test concentration not listed) | Caspase-Glo 3/7 luminescence, 3 h; percent of clofoctol response, vehicle zero | AID 2462, 2010 | hit rate 0.066% among 330,000;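 active = over half of replicate activation scores above 10%, or exactly half above 10 with the replicate mean above 10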
# Jurkat NFkB inh: inhibitors of induced NF-kB luciferase reporter, primary screen, TCR NF-kB activation inhibitor project, cell-based, luminescence, uHTS | hit rate 0.53% among 330,000 | inhibition, % at 4 µM | Jurkat, PMA/ionomycin-induced NF-kB luciferase reporter; in the data active = inhibition above about 50%
# NTR1 agonist: agonists of human NTR1, primary screen, imaging, U2OS cells, beta-arrestin-GFP, high content; AID 493036, 2011; hit rate 0.17% among 330,000; NTR1-U2OS beta-arrestin-GFP spot imaging, agonist mode; activation, % at 20 µM; Neurotensin receptor type 1 (Homo sapiens), P30989;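 active = activation at or above 40% of the spot to cytoplasm intensity ratio, with at least 20 cells analyzed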;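 note: 0% = DMSO without peptide and 100% = 100 nM NTR1 peptide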
# Mdm2-MdmX inh: inhibitors of human Mdm2-MdmX association, primary screen, cell-based, luminescence, split luciferase, SaOS-2, uHTS; Protein Mdm4 (Homo sapiens) + E3 ubiquitin-protein ligase Mdm2 (Homo sapiens), …; SaOS-2 split-luciferase Mdm2/MdmX complementation; inhibition, % at 8 µM; hit rate 3% among 330,000; AID 485346, 2010;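 active = inhibition of at least 50% at 8 µM in the primary screen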
# Target sequence (O15151 whole entry, looked up): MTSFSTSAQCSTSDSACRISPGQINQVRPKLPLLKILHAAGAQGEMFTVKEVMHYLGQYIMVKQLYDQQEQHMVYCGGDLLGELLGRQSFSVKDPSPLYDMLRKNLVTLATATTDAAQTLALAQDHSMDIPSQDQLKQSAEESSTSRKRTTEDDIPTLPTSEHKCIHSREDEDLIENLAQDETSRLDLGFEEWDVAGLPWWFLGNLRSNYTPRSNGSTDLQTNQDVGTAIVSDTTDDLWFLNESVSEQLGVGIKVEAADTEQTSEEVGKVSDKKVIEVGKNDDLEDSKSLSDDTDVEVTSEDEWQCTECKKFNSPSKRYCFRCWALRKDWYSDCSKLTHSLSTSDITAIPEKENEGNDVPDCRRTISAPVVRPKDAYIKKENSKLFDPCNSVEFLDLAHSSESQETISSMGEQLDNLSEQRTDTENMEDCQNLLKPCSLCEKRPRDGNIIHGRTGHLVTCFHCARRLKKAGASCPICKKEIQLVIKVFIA
# Target sequence (Q00987 whole entry, looked up): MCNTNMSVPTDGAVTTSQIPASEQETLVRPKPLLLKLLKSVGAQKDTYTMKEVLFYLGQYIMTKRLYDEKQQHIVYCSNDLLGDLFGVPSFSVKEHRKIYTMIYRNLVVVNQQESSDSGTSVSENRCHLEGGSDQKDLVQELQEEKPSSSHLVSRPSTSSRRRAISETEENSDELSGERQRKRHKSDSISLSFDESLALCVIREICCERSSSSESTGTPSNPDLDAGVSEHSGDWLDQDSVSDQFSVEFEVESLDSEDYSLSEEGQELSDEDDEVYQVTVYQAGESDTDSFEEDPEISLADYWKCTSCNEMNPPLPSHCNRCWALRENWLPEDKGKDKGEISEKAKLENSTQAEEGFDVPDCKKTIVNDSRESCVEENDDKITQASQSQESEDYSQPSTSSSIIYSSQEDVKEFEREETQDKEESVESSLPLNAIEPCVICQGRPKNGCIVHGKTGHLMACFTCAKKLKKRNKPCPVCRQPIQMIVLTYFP
# Beta apoptosis: inhibitors of cytokine-induced beta cell apoptosis, primary screen, luminescence | AID 435005, 2010 | hit rate 0.8% among 300,000 | protection from apoptosis, % (test concentration not listed) | INS-1E cytokine-induced death, ATP luminescence, 48 h; percent of positive-control rescue, neutral wells zero;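 active = Every replicate reaches about 75%, or at least half do and their mean reaches it too, limit read from the data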;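 note: 0% = cytokine-treated negative control wells and 100% = positive control rescue; higher means more ATP so stronger rescue from cytokine killing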
# Jurkat NFkB conf: PMA/ionomycin-induced NF-kB reporter inhibitors, Jurkat retest, confirmation, T-cell NF-kB inhibitor project, cell-based, luminescence, single concentration; Jurkat NF-kB luciferase, 16 h; shares compounds with Jurkat NFkB inh; inhibition, % at 4 µM; hit rate 27% among 2,700; AID 435020, 2010;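 active = inhibition reaching about 45% at 4 µM in either replicate, limit read from the data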;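 note: plate controls were PMA/ionomycin stimulated DMSO wells for no effect and unstimulated DMSO wells for full effect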
# 697 NFkB conf: PMA/ionomycin-induced NF-kB reporter inhibitors, 697 retest, confirmation, B-cell NF-kB inhibitor project, cell-based, luminescence, single concentration; shares compounds with 697 NFkB inh; 697 B-cell NF-kB luciferase, 16 h; inhibition, % at 4 µM; hit rate 35% among 2,000; in the data active = inhibition mostly above about 28%, no sharp cut-off; inactive = mostly below about 22%
# Mdm2 MdmX conf: Mdm2-MdmX complex disruptors, retested hits, confirmation, luminescence, single concentration | shares compounds with Mdm2-MdmX inh | Mdm2-MdmX binding, luminescent assay | inhibition, % at 8 µM | hit rate 55% among 10,000 | AID 489028, 2010; in the data active = inhibition above about 40%
# FLuc counter: full-length luciferase signal inhibition, confirmation, counter-screen for Mdm2/MdmX interaction inhibitor project, cell-based, single concentration, SaOS-2; inhibition, % at 8 µM; SaOS-2 full-length luciferase counterscreen, luminescence; shares compounds with Mdm2-MdmX inh; hit rate 77% among 6,200;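 active = mean inhibition at 8 µM reaching about 37%, which flags the compound as non-specific, limit read from the data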;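 note: p53-null SaOS-2 cells with luciferase driven by a doxycycline-inducible promoter; compound on cells about two nights before reading with doxycycline added after day one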
# Numbers without * were called inactive; · = no result given. Compounds with a hit are over-represented: about 3.8% of the library has one in this group of screens.
SMILES,697 NFkB inh,A1 inh,Jurkat NFkB inh,NTR1 agonist,Mdm2-MdmX inh,Beta apoptosis,Jurkat NFkB conf,Mdm2 MdmX conf,FLuc counter,others
Cc1ccccc1-c1cc(-c2ccccc2O)on1,-98,-11,-193,3,-309,-6,-128,·,·,
O=C(C#Cc1ccccc1)Nc1cccc(F)c1,-100,-5,73*,3,98*,97*,-46,100*,30,
COc1ccc(-c2ccc(-c3nc4ccc(C)cn4c3NC3CCCCC3)cc2OC)cc1,-42,0,-12,-2,45,·,·,·,·,
O=C(Nc1nc2ccccc2[nH]1)c1ccccc1,-292,-8,-163,-1,-66,15,-61,·,·,697 NFkB conf=-179
C[C@H]1O[C@@H](O[C@H]2[C@@H](O)C[C@H](O[C@H]3[C@@H](O)C[C@H](O[C@H]4CC[C@@]5(C)[C@H](CC[C@@H]6[C@@H]5C[C@@H](O)[C@]5(C)[C@@H](C7=CC(=O)OC7)CC[C@]65O)C4)O[C@@H]3C)O[C@@H]2C)C[C@H](O)[C@@H]1O,92*,0,96*,0,82*,6,97*,75*,15,697 NFkB conf=93*
O=C(Nc1nccs1)c1sc2ccccc2c1Cl,-352,-4,-115,0,-98,20,·,·,·,697 NFkB conf=-326
CN(C)CCNC(=O)c1cc2c(s1)-c1ccc(Cl)cc1SC2,-21,1,62*,33,100*,-9,1,87*,57*,
CC(C)Cc1ccc(C(C)C(N)=NCCc2ccccc2)cc1 (stereo not given),-25,0,50*,17,81*,11,1,72*,48*,
CCCN1C=CC(=C2C(=O)c3ccccc3C2=O)C=C1,44*,-6,69*,-1,88*,63,75*,94*,55*,697 NFkB conf=20
CCCCC(=O)NC(c1ccc(Cl)cc1)c1ccc2cccnc2c1O (stereo not given),-18,0,51*,1,77*,97*,80*,86*,11,
CC1=Nc2cc(C(=O)NCC3CCCO3)ccc2Sc2ccc(Br)cc21 (stereo not given),-28,1,52*,4,56*,13,13,60*,61*,
COc1ccc(S(=O)(=O)/N=C2\C=C(Nc3ccc(O)cc3)C(=O)c3ccccc32)cc1,9,-1,74*,27,100*,111*,83*,94*,7,
Clc1ccccc1Nc1nc(-c2cccnc2)cs1,-270,-6,-189,3,-196,-5,-96,·,·,697 NFkB conf=-210
CC(C)(C)C(=O)CN1C(=O)NC2(CCCc3ccccc32)C1=O (stereo not given),-10,-1,-19,0,-22,0,·,·,·,
COCCN(CCOC)C(=O)c1ccc(NS(=O)(=O)c2ccc3[nH]c(=O)[nH]c3c2)cc1,-7,0,-8,0,-6,-2,·,·,·,
O=C1NC(=S)N/C1=C/c1ccc2ccccc2c1,-16,0,-31,0,-7,-2,·,·,·,
Cc1csc(NC(=O)CSc2nnc(-c3ccc(Cl)cc3)n2N)n1,14,0,-3,-1,-12,-8,·,·,·,
CCN(CC)c1ccc2c(c1)OC(N)=C(C#N)C2c1cccnc1 (stereo not given),31,0,56*,0,66*,3,6,60*,92*,
COc1cc(-c2c(-c3cc(OC)c(OC)c(OC)c3)noc2C)ccc1F,-280,0,71*,4,84*,63,47*,88*,107*,697 NFkB conf=-162
Cc1ccc(C(=O)Sc2cccccc2=O)cc1,-86,-2,90*,25,100*,34,14,82*,23,
COc1ccc(-c2nc(-c3ccccn3)no2)cc1,48*,-8,77*,-1,89*,89*,86*,91*,54*,697 NFkB conf=39*
CCCn1nc(C(=O)NNC(=O)CCCOc2ccc(OC)cc2)c2ccccc2c1=O,-21,1,-16,-2,1,-3,·,·,·,
Cc1ccc(/C=C2/Sc3ccc(C(=O)NCCN4CCOCC4)cc3NC2=O)cc1,-2,1,5,2,28,-6,·,·,·,
CCOc1ccc2nc(NC(=O)c3ccco3)sc2c1,-327,-8,-112,2,-92,27,·,·,·,697 NFkB conf=-288
CCOC(=O)c1ccc(N2CCOCC2)c(NC(=O)c2c(-c3ccccc3)noc2C)c1,-17,0,64*,3,60*,·,13,67*,54*,
SMILES,697 NFkB inh,A1 inh,Jurkat NFkB inh,NTR1 agonist,Mdm2-MdmX inh,Beta apoptosis,Jurkat NFkB conf,Mdm2 MdmX conf,FLuc counter,others
O=[N+]([O-])c1ccc(N=Nc2ncc[nH]2)cc1,-145,1,82*,-4,100*,54,21,59*,53*,
CC(=O)NC(c1ccc2ccccc2c1)c1ccc2cccnc2c1O (stereo not given),-12,1,57*,3,86*,·,82*,90*,22,
CCC(C(=O)NCCc1ccc(OC)c(OC)c1)n1nc(C)n2c(cc3occc32)c1=O (stereo not given),11,-3,0,0,13,7,·,·,·,
O=C(/C=C/c1ccc2c(c1)OCO2)Nc1nc2ccccc2s1,-162,-4,-168,-1,48,58,-65,·,·,
COc1ccc(OCc2cc(C(=O)NC3Cc4ccccc4C3)no2)c(Cl)c1,-23,1,55*,1,52*,4,23,70*,72*,
N=c1ccn(CC(=O)c2ccc(-c3ccccc3)cc2)cc1,10,-1,58*,-2,66*,134*,46,69*,41*,
